Laboratory results from PubChem BioAssay.

target: Dihydroorotate dehydrogenase (quinone), mitochondrial (Plasmodium falciparum (isolate 3D7)) (UniProt Q08210); assay: inhibition of P. falciparum DHODH – biochemical, C-terminal His tag, absorbance 600 nm, primary screen (AID 1175); details: PfDHODH enzyme, DCIP absorbance 600 nm; higher = more signal, called active from +8 up or from −8 down;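 note: recombinant parasite enzyme with a five histidine tag at its C terminus; test concentration not given here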
Sequence (Q08210 whole entry, looked up): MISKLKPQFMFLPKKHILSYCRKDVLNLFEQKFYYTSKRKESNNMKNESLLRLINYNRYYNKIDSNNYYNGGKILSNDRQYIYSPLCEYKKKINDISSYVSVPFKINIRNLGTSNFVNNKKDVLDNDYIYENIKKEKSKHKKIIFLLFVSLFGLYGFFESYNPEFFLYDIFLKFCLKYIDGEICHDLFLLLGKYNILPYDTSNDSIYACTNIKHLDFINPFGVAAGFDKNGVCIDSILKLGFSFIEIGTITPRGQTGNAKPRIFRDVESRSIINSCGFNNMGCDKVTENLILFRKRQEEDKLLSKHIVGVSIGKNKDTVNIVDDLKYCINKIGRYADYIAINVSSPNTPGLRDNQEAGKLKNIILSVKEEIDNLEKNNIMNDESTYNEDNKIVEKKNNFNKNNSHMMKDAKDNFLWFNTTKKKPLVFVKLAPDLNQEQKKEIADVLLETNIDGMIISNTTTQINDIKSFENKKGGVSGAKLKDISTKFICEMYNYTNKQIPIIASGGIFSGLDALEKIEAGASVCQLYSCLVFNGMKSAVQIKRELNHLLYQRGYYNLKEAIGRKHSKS

Composite z-score, inactive:
COC(=O)[C@H](C)NC(=O)CCC1CC(OC(=O)NCc2cccc3ccccc23)CC2(CCCC(COC(=O)NCCc3ccccc3OC)O2)O1 (stereo partly specified) 0.325
CO[C@@H](C(C)C)[C@@H](C)C1OC(=O)CC1O (stereo partly specified) -0.531
COc1ccc(COC(=O)NN=C2C[C@@H](O)[C@@H](O)[C@@H]3[C@@H]4C(=O)N(C[C@@H]5CCCO5)C(=O)[C@@H]4CC[C@H]23)cc1 -0.395
COC(=O)[C@H](C)NC(=O)CCC1CC(OC(=O)NCCc2ccc(F)cc2)CC2(CCCC(COC(=O)NCCc3ccccc3OC)O2)O1 (stereo partly specified) 0.098
CON=C(C)CCN1CCCCc2nc(C)c(C)cc21 -1.07
CC(C)C(=O)N[C@H]1CCCN1C(=O)C=Cc1ccccc1 0.581
C#CCCCON=C1C[C@@H](O)[C@@H](O)[C@@H]2[C@@H]3C(=O)N(C[C@@H]4CCCO4)C(=O)[C@@H]3CC[C@@H]12 -0.85
COc1ccc(COC(=O)NN=C2C[C@@H](O)[C@@H](O)[C@@H]3[C@@H]4C(=O)N(C5CCCCC5)C(=O)[C@@H]4CC[C@@H]23)cc1 -1.39
CCOC(=O)[C@H](CC(C)C)NC(=O)CCC1CC(OC(=O)NCc2ccc3c(c2)OCO3)CC2(CCCC(COC(=O)NCCc3ccc(Cl)cc3)O2)O1 (stereo partly specified) -0.704
CC(CCC(=O)OC[C@H]1O[C@H](C#Cc2ccccc2)C=C[C@@H]1Oc1ccc(C)cc1)=NO[C@@H](C)c1cc(-c2c(C)cc(C)cc2C)no1 1.04
COC(=O)[C@H](C)NC(=O)CC=C[C@@H](C)[C@@H]1C=C[C@H](O)[C@@H](CO)O1 -0.0763
C[C@H]1CC[C@@H](C(=O)O)N[C@@H]1c1cccc(N2CCCC2=O)c1 0.552
CO[C@@H]1[C@H](O)CO[C@H]1C=Cc1ccccc1 0.295
COC(=O)[C@H](C)NC(=O)CCC1CC(OC(=O)NCCc2ccc(F)cc2)CC2(CCCC(COC(=O)NCc3ccccc3)O2)O1 (stereo partly specified) 0.152
CC(C)CON=C1C[C@@H](O)[C@@H](O)[C@@H]2[C@@H]3C(=O)N(c4ccc(F)cc4F)C(=O)[C@@H]3CC[C@@H]12 -2.1
O=C1C=C[C@@H](O)[C@@H]2[C@@H]3C(=O)N(Cc4ccc5c(c4)OCO5)C(=O)[C@@H]3CC[C@@H]12 0.0627
CC[C@@H](c1ccccc1)n1c(=O)n2n(c1=O)[C@H]1[C@H](O)[C@@H]3O[C@@H]3C(=NOCc3ccccc3)[C@H]1CC2 0.149
CC(=O)OC[C@H]1O[C@H](CC=NOC[C@@H](O)COCc2ccco2)C=C[C@@H]1OC(C)=O -0.554
C[C@H]1C=CCC(=O)OC[C@H](C)C(=O)N2CCC[C@H]2C(=O)OC1 -0.441
CC(C)CON=C1C[C@@H](O)[C@@H](O)[C@@H]2[C@@H]3C(=O)N(Cc4ccc5c(c4)OCO5)C(=O)[C@@H]3CC[C@@H]12 0.0312
CCOC(=O)CCN1C(=O)[C@H]2[C@H]3[C@H](O)[C@H](O)CC(=NNC(=O)OCC)[C@H]3CC[C@H]2C1=O 0.519
CC(=O)OC[C@H]1O[C@@H](ON=C2[C@H]3CCn4c(=O)n(-c5ccccc5)c(=O)n4[C@H]3[C@H](O)[C@@H]3O[C@H]23)[C@H](OC(C)=O)[C@@H](OC(C)=O)[C@@H]1OC(C)=O -1.44
CCOC(=O)[C@H](CC(C)C)NC(=O)CCC1CC(OC(=O)NCc2ccc3c(c2)OCO3)CC2(CCCC(COC(=O)NCCOC)O2)O1 (stereo partly specified) -0.617
O=C1C[C@@H](O)[C@@H](O)[C@@H]2[C@@H]3C(=O)N(c4ccc(F)cc4F)C(=O)[C@@H]3CC[C@H]12 -0.0528
CCOC(=O)CCN1C(=O)[C@H]2[C@@H]3C(=CC[C@H]2C1=O)C(=O)[C@H]1O[C@H]1[C@H]3O -0.369
O=C1CCCC=C1C(O)C1CCCCC1 (stereo unspecified) -1.76
CCN1C(=O)[C@H]2[C@H]3[C@H](O)[C@H](O)CC(=NOC[C@@H](O)[C@H]4O[C@@H]5OC(C)(C)O[C@@H]5[C@H]4O)[C@@H]3CC[C@H]2C1=O -0.898
COc1ccc(COC(=O)NN=C2C[C@@H](O)[C@@H](O)[C@@H]3[C@@H]4C(=O)N(Cc5ccccc5)C(=O)[C@@H]4CC[C@@H]23)cc1 0.207
C[C@H]1CC[C@H]2C(=O)OC(COc3ccc(C(C)(C)C)cc3)CN2[C@@H]1c1ccc(Br)cc1 (stereo partly specified) -0.673
COCCNC(=O)OCC1CCCC2(CC(OC(=O)NCc3cccc4ccccc34)CC(CCC(=O)N[C@@H](C)C(=O)OC)O2)O1 (stereo partly specified) 0.124
CC(C)CON=C1[C@H]2CCn3c(=O)n(C)c(=O)n3[C@H]2[C@H](O)[C@@H]2O[C@H]12 -0.764
CO[C@H]1COC(=O)[C@H](CCSC)NC(=O)CC=C[C@@H](C)[C@H](OC)COC(=O)[C@@H](OCc2ccccc2)C=C[C@@H]1C -0.611
CC(CCN1CCCCc2nc(C)c(C)cc21)=NOC[C@@H](O)[C@H]1O[C@@H]2OC(C)(C)O[C@@H]2[C@H]1O -0.183
CC(C)(C)N1C(=O)[C@H]2[C@H]3[C@H](O)[C@H](O)CC(=NOC[C@@H](O)COCc4ccco4)[C@@H]3CC[C@H]2C1=O -0.0796
C=CC[C@@H]1C=C[C@H](ON=C2C[C@@H](O)[C@@H](O)[C@@H]3[C@@H]4C(=O)N(CC)C(=O)[C@@H]4CC[C@@H]23)[C@@H](CO)O1 -2.18
CCOC(=O)NN=C1C[C@@H](O)[C@@H](O)[C@@H]2[C@@H]3C(=O)N(CC)C(=O)[C@@H]3CC[C@H]12 0.463
